TDP1 cell CPT = qHTS for Inhibitors of human tyrosyl-DNA phosphodiesterase 1 (TDP1): qHTS in cells in presence of CPT | chicken DT40 Tdp1-/-;hTDP1 cells + 20 nM CPT, ATP luminescence, 48 h | Potency, µM (highest dose often 46.2 µM), for inactives: at the top dose activity change, negative = growth inhibition, hits mostly inhibitors | actives 12% (n = 420,000) | AID 686979, 2013; also: potency is read from the fitted curve at half-maximal effect; nearly all actives have a fitted effect of over 55% in size
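Chicken DT40 Tdp1-/- cells complemented with human TDP1, 400 cells/well, exposed to compounds plus 20 nM camptothecin for at least 48 h at 37 C; viability read as ATP content by CellTiter-Glo luminescence.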
DT40 TDP1 no CPT = qHTS for Inhibitors of human tyrosyl-DNA phosphodiesterase 1 (TDP1): qHTS in cells in absence of CPT; DT40 Tdp1-/- hTDP1 cells, no CPT, ATP luminescence, 48 h; Potency, µM (series often up to 46.2 µM), inactives show at the top dose activity change, negative = growth inhibition, most hits filed as inhibitors; actives 15% (n = 420,000); AID 686978, 2013; also: potency is read from the fitted curve at half-maximal effect; nearly all actives have a fitted effect of over 55% in size
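Camptothecin absent (DMSO only). Human TDP1-complemented DT40 knockout cells, 400 cells/well, 37 °C for minimum 48 hr; ATP measured via CellTiter-Glo, 30 min dark incubation, luminescence.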
HT1080 IDH1KD tx = qHTS for induction of synthetic lethality in tumor cells producing 2HG: qHTS for the HT-1080-IDH1KD cell line. Potency, µM (highest dose often 46.1 µM), for inactives: at the top dose activity, negative = toxicity, actives largely listed as cytotoxic. actives 2% (n = 360,000). AID 686971, 2013. HT-1080 IDH1 knockdown viability, ATP luminescence, 48 h;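 also: potency is read from the fitted curve at half-maximal effect; 0% = DMSO wells and -100% = cell-free medium wells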
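After a 2 h attachment period, IDH1KD HT-1080 cells took pin-transferred compound for 48 h at 37 °C; ATP-based luminescence after 10 min room-temperature reagent incubation reported viability.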
HT1080NT lethal = qHTS for induction of synthetic lethality in tumor cells producing 2HG: qHTS for the HT-1080-NT fibrosarcoma cell line. Potency, µM (series often up to 46.1 µM), inactives show at the highest dose activity, negative = less viability, most hits filed as cytotoxic. actives 1.6% (n = 360,000). HT-1080-NT fibrosarcoma viability, CellTiter-Glo ATP luminescence, 48 h;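 also: NT is the 2HG producing partner of a matched IDH1 knockdown line; potency is read from the fitted curve at half-maximal effect; 0% = DMSO-treated cells and -100% = media-only wells without cells; nearly all actives have a fitted effect of over 55% in size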
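Luminescent CellTiter-Glo readout after 48 hours of compound exposure at 37 degrees C defined viability of HT-1080-NT cells. Activity was normalized to DMSO wells and cell-free media wells; concentration-response curves were fitted and assigned curve classes.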
IL1B secr inh = qHTS for Inhibitors of Inflammasome Signaling: IL-1-beta AlphaLISA Primary Screen. THP-1 LPS/ATP IL-1B secretion, AlphaLISA, 16 h; stronger effect = lower value. actives 4.7% (n = 360,000). AID 743279, 2014. activity change, % at 57.5 µM; in the data active = activity change below about -50%; inconclusive = mostly about -30% to -49%
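Secreted IL-1B measured by AlphaLISA bead assay after 16 h compound exposure of THP-1 cells; compounds (final up to 57.5 uM) added 1 h before LPS (250 ng/mL) and ATP (1.25 mM) stimulation; lower signal means less secretion.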
An asterisk follows results filed as active; ? = inconclusive; · = no result shown; [ ] = remark or other dose. This is a sample that favours compounds with a hit; in the whole collection about 19% have one here. Unless noted, calls follow the shape of the dose curve; as a rule, active = well fitted curve in the direction sought with a large enough effect; inconclusive = small, poorly fitted or top-dose-only effect, or another doubt; inactive = no such curve, though single readings can be large; an effect the other way counts as inactive or inconclusive. Unless noted, % is scaled to controls: 0 for no effect and ±100 for the full control effect.

SMILES	TDP1 cell CPT	DT40 TDP1 no CPT	HT1080 IDH1KD tx	HT1080NT lethal	IL1B secr inh
S=C1NC2=C(CCC/C2=C\c2ccc(Cl)cc2)C(c2ccc(Cl)cc2)N1 (centres undefined)	?	23µM*	-23%	?	-26
CCc1ccc(N2CC(C)Cn3c2nc2c3c(=O)[nH]c(=O)n2C)cc1 (centres undefined)	?	?	-1%	-6%	31
O=C(c1ccc2oc(CCCc3ccccc3)nc2c1)N1CCCC1	16µM*	?	9%	8%	-4
Cc1ccc(Cl)cc1NC(=O)c1cc(S(=O)(=O)N2CCOCC2)cn1C	-10%	-1%	-8%	0%	-15
C=CCn1cc(C(=O)c2cc(Br)ccc2O)cc(C#N)c1=O	18µM*	?	0%	-18%	-9
Cc1cc(C)c(S(=O)(=O)Nc2nnc(C)s2)c(C)c1	15µM*	18µM*	-1%	-1%	12
CC(=O)Nc1ccccc1OC(C)C(=O)NC(C)c1ccc(F)cc1 (centres undefined)	9%	?	6%	11%	19
COc1ccc(OCCC(=O)NCc2ccccc2)cc1	1%	-2%	8%	6%	-10
N#C/C(=C\c1ccc(N2CCCC2)c([N+](=O)[O-])c1)c1nc2ccccc2[nH]1	-1%	11%	7%	13%	0
CCCCN(C)C(=O)Cc1c(OC)ccc2cc(Br)ccc12	23µM*	18µM*	-2%	-7%	14
COc1ccc(C(=O)Nc2ccccc2[N+](=O)[O-])cc1S(=O)(=O)N1CCOCC1	-2%	?	-8%	-1%	-62*
COc1ccc(N=c2oc3c(OC)cccc3cc2C(=O)NCc2ccco2)c(OC)c1	?	13µM*	1%	1%	-22
C/C(=N\Nc1nc(C)cc(-c2ccccc2)n1)c1ccccc1	?	?	?	-28%	3
CCOc1ccccc1CNC(=O)c1nc(-c2ccc(Cl)cc2)n2c1CCCCC2	23µM*	?	·	·	·
CCCCN(CCCNC(=O)c1ccc2nc(N3CCOCC3)sc2c1)Cc1ccccc1	?	16µM*	-25%	-12%	31
O=C(CCS(=O)(=O)c1ccccc1)N(CCCN1CCOCC1)c1nc2ccccc2s1	5.2µM*	3.7µM*	?	1%	-107*
CC(C)CC(=O)N/C(N)=N/c1nc2ccccc2o1	?	29µM*	0%	-16%	37
CCN(CC)CC(=O)c1c[nH]c2ccc(C)cc12	21µM*	23µM*	-6%	1%	11
CCCNC(=O)C1(C)CCCN(C(=O)C2(c3ccc(Cl)cc3)CCCC2)C1 (centres undefined)	?	21µM*	-16%	-17%	14
CCCNC(=O)C1(C)CCCN(C/C=C/c2ccccc2)C1 (centres undefined)	-24%	-25%	8%	14%	32
CCCn1cc(S(=O)(=O)c2ccc(C)cc2)c(=O)c2cc(F)c(N3CCCC3)cc21	?	-27%	·	·	·
Cc1c(C=Nc2ccc(S(=O)(=O)CCO)cc2)c(O)[nH]c(=O)c1C#N	5%	-14%	1%	11%	15
COc1cc(Cl)c(NS(=O)(=O)c2ccc3c(c2)CC(C)N3C(=O)C2CCC2)c(OC)c1 (centres undefined)	6.5µM*	5.8µM*	·	·	·
COC(=O)[C@@]12C[C@@H](CC(=O)NCc3cccc(C(F)(F)F)c3)C(=O)N(Cc3ccccc3)C1=CCC(C)(C)C2	?	?	?	?	-78*
C#Cc1cccc(NC(=O)c2ccc(Cl)cc2Cl)c1	-12%	29µM*	-1%	-1%	-8
SMILES	TDP1 cell CPT	DT40 TDP1 no CPT	HT1080 IDH1KD tx	HT1080NT lethal	IL1B secr inh
Nn1cnc2c(c1=O)C1(CCCCC1)Cc1ccccc1-2	9.2µM*	8.2µM*	-10%	-10%	0
O=C(COC(=O)CNC(=O)c1ccccc1)Nc1ccc(S(=O)(=O)N2CCOCC2)cc1	-4%	17%	7%	3%	11
CN1C(=O)NC(c2ccccc2[N+](=O)[O-])C2=C1CCCC2=O (centres undefined)	1%	14%	0%	2%	17
COc1ccc(S(=O)(=O)N2CCN(CC(=O)Nc3cc(C(F)(F)F)ccc3Cl)CC2)cc1	?	10µM*	-16%	-2%	-17
C=CCC[C@@H](Cc1ccc(F)cc1)C(=O)OCCNC(=O)[C@@H](CC=C)CC(=O)N[C@@H](CO)Cc1ccccc1	?	-26%	-1%	-2%	-19
N#C/C(=C\c1cccc([N+](=O)[O-])c1)C(=O)Nc1cccnc1	-2%	-12%	-4%	-15%	38
CCOC(=O)N1CCN(CC(O)COc2c(C)cc(C)cc2C)CC1 (centres undefined)	-14%	-1%	-5%	-2%	9
CN1CCN(c2ncc3nc(-c4ccccc4)c(=O)n(CCC#N)c3n2)CC1	?	16µM*	·	·	·
COc1cc(/C=C/C(=O)c2ccc3c(c2)OCCO3)cc(OC)c1OC	?	?	?	-11%	-94*
COc1cc(CC(=O)OCC(=O)NC2CCCCCC2)cc(OC)c1OC	-15%	0%	5%	-1%	13
COc1ccc(CNC(=O)c2ccc3c(=O)n(-c4ccccc4)c(=O)[nH]c3c2)cc1	8%	-7%	16%	27%	14
COc1cc(NC(=O)Cn2nnc(-c3ccc(C(F)(F)F)cc3)n2)c(C(=O)O)cc1OC	-13%	-15%	·	·	·
O=C(NCc1ccc(Cl)cc1)c1ccc(-c2ccccc2C(F)(F)F)o1	21µM*	23µM*	-4%	14%	-15
CC(C)(C)c1ccc(S(=O)(=O)NNC(=O)C2CCN(Cc3cccc(F)c3)CC2)cc1	-3%	-12%	-29%	-27%	-54*
COc1ccc(COC(=O)C2CCN(S(=O)(=O)c3ccc(OC)c(OC)c3)CC2)cc1	8%	4%	-10%	0%	14
C=CCn1c(SCc2c(F)cccc2Cl)nnc1-c1ccco1	21µM*	16µM*	8%	17%	-26
COc1cc(C(=O)c2cc3c(cc2C)OCO3)cc(OC)c1OC	0.023µM*	0.023µM*	?	?	79
CCOC(=O)N1CCN(S(=O)(=O)c2ccc(Br)s2)CC1	?	13µM*	5%[9.24 µM]	-7%	15
